Reference: PubChem BioAssay

What was measured:
[1] = test system: Human papillomavirus type 1a protein E7 (residues 44-93); assay: small molecules binding HPV E7 44-93 – biochemical, small-molecule microarray, residues 44-93, 635 nm fluorescence, primary screen (AID 1108); details: fluorescence 635 nm, higher = more signal;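 further: E7 fragment applied at 1 µg/mL in TBST for 1 h at 4 C; score combines spot fluorescence with its signal to noise ratio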
[2] = hepatitis C replication reporter changes, two-sided – Huh7 cells, luciferase reporter, HCV replication inhibitor project, primary screen (AID 1109); details: Huh7 HCV replicon luciferase reporter, 48 h; higher = more signal;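 further: huh7 hepatoma cells harbouring a luciferase neomycin HCV replicon reporter; luciferase luminescence as measure of HCV replicon replication; test concentration not given here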
[3] = biological target: Left-right determination factor 2 (Homo sapiens) (UniProt O00292); assay: small molecules binding LEFTY2 protein – biochemical, small-molecule microarray, 635 nm fluorescence scan, primary screen (AID 1110); details: higher = more signal
Sequence of Left-right determination factor 2 (Homo sapiens) (O00292 whole entry, looked up): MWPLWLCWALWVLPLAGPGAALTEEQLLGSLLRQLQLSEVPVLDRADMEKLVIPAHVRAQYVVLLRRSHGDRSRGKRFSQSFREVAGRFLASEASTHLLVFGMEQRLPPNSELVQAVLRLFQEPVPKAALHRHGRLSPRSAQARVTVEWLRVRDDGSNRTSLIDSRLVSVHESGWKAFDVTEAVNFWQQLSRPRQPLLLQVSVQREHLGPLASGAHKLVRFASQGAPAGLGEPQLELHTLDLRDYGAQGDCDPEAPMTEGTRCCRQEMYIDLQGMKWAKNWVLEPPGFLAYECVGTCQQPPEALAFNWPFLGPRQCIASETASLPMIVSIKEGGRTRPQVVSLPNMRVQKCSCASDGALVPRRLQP

[4] = biological target: Calmodulin-1 (Homo sapiens) (UniProt P0DP23); assay: small molecules binding calmodulin-1 with EGTA – biochemical, small-molecule microarray, Cy5-labelled CALM1, profiling panel (AID 1111); details: Cy5-CALM1 binding fluorescence, higher = more signal;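 further: labelled calmodulin applied in Tris saline Tween buffer holding calcium plus EGTA and DTT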
[5] = biological target: Calmodulin-1 (Homo sapiens) (UniProt P0DP23); assay: small molecules binding Ca-loaded calmodulin-1 – biochemical, small-molecule microarray, Cy5-labelled CALM1, plus calcium, artefact control for SMM control-protein annotation, profiling panel (AID 1112); details: Cy5-CALM1 binding fluorescence, higher = more signal;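 further: score merges spot fluorescence with signal to noise from triplicate slides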
[6] = probe aWnt5a binding to arrayed compounds – biochemical, biotinylated probe, 635/667 nm fluorescence, primary screen (AID 1113); details: small-molecule microarray, higher = more signal;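 further: score merges 667 nm fluorescence intensity with signal-to-noise per printed feature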
[7] = probe aShh binding to arrayed compounds – biochemical, biotinylated probe, 635/667 nm fluorescence, primary screen (AID 1114); details: small-molecule microarray, higher = more signal;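 further: probe is biotin-labelled aShh protein from a stem cell growth factor screen; measures binding of labelled protein to compounds printed on the slide; score merges feature fluorescence at 667 nm with signal-to-noise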
[8] = probe aNog binding to arrayed compounds – biochemical, biotinylated probe, 635/667 nm fluorescence, primary screen (AID 1115); details: small-molecule microarray, higher = more signal;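 further: probe is biotinylated aNog protein used at 0.15 µg/mL for 1 h at 4 C; z-score combines 667 nm fluorescence of each spot with its signal to noise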
[9] = biological target: Torsin-1A-interacting protein 1 (Homo sapiens) (UniProt Q5JTV8); assay: compound microarray binding of lysate hLAP1 – cell lysate, small-molecule microarray, COS7 lysate, 635/667 nm fluorescence, primary screen (AID 1116); details: 635 nm fluorescence, higher = more signal
Sequence of Torsin-1A-interacting protein 1 (Homo sapiens) (Q5JTV8 whole entry, looked up): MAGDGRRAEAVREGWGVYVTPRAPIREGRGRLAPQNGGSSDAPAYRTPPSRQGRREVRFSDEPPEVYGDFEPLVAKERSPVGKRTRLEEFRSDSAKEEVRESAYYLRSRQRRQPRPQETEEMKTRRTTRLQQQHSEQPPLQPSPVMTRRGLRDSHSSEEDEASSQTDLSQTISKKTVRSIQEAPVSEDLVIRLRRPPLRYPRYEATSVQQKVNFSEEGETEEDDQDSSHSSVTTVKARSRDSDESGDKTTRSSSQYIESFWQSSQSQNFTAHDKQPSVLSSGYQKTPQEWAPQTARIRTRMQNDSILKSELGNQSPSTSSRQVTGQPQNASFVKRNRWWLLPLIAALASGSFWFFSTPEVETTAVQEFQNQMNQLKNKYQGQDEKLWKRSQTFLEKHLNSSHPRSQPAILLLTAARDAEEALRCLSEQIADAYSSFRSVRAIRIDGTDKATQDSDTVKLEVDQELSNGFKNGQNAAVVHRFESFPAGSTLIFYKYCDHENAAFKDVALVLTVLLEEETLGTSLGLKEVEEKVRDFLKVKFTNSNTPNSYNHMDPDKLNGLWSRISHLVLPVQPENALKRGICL

[10] = biological target: Alpha-bungarotoxin (Bungarus multicinctus) (UniProt P60615); assay: compounds binding labelled alpha-BTX control protein – biochemical, small-molecule microarray, Alexa647 label, 635/667 nm fluorescence, artefact control for SMM control protein annotation, profiling panel (AID 1117); details: alpha-BTX-A647 binding fluorescence, higher = more signal
Sequence of Alpha-bungarotoxin (Bungarus multicinctus) (P60615 whole entry, looked up): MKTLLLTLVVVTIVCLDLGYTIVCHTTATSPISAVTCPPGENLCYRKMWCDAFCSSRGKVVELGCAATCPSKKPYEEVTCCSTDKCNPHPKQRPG

SMILES	composite z-score [1]	z-score [2]	composite z-score [3]	composite z-score [4]	composite z-score [5]	composite z-score [6]	composite z-score [7]	composite z-score [8]	composite z-score [9]	composite z-score [10]
CN1C(=O)C2C(C1=O)C1C=C(CCCO)C2C(C2CC2)N1Cc1cccc(OC(F)(F)F)c1 (stereo not given)	1.4	-1.4	-0.306	0.807	0.951	-0.0944	-0.0709	-0.0964	1.56	0.786
COC(=O)[C@@]1(Cc2ccc(OC)cc2)[C@H]2c3cc(C(=O)N4CCCC4)n(Cc4ccc(Cl)c(C(F)(F)F)c4)c3C[C@H]2CN1C(=O)c1ccccc1	1.47	-2	0.0524	2.74	1.35	0.207	0.165	2.07	1.98	1.62
O=C1N(Cc2ccccc2)c2ccccc2C[C@@]12COC(c1ccc(OCCCO)cc1)=N2	1.24	-1.08	-0.56	0.993	0.749	0.02	0.0018	1.39	1.58	0.802
CC(C)C(CO)N1C(=O)[C@@H]2C3C(=O)OCCC/C=C\[C@H]3OC23C=CCN(Cc2ccccc2)C(=O)[C@@H]13 (stereo not given in full)	-1.78	0.537	-1.05	-0.969	0.574	-0.0643	0.254	-0.103	1.14	-1.68
COCCCNC(=O)[C@@]1(CCC(=O)OC(C)(C)C)COC(c2ccc(OCCCO)cc2)=N1	1.48	-1.11	-0.148	-0.664	-0.0486	-0.124	-0.0169	-0.603	2.01	0.778
CCCC#C[Si](O[C@H](CC)c1cn(Cc2ccccc2)nn1)(C(C)C)C(C)C	1.29	-0.283	0.631	-0.0722	-0.337	0.0799	-0.153	-0.234	0.927	1.11
COC(=O)[C@@]1(Cc2ccc(F)cc2)[C@H]2c3cc(C(=O)N4CCCC4)n(Cc4cc(F)cc5c4OCOC5)c3C[C@H]2CN1C(=O)c1ccccc1	-0.0014	-2.1	-0.285	1.37	1.05	0.179	0.184	-0.694	-0.415	0.92
O=C1C2C=CC(C(O)C3CCCCC3)N(n3cnnc3)C2C(=O)N1Cc1ccccc1 (stereo not given)	1.45	-0.911	-0.0665	0.879	-0.195	0.0914	-0.0064	1.07	0.598	0.496
CC1CC/C=C\[C@H]2OC34C=CCN(C(C)(C)C)C(=O)[C@H]3N(CCCO)C(=O)[C@@H]4C2C(=O)O1 (stereo not given in full)	-0.0793	-0.751	-0.19	-0.128	0.588	-0.105	0.0278	0.0215	1.42	-1.18
NC(=O)N1C(=O)C2C(C1=O)C1C=C(CCCO)C2C(c2ccc(CN3CCCC3)cc2)N1Cc1sc2ccccc2c1Cl (stereo not given)	0.53	-2.9	-0.292	0.302	0.424	-0.0735	-0.0146	-0.342	-0.218	0.187
COC(=O)[C@@]1(Cc2ccccc2)[C@H]2c3cc(C(=O)N(C)C)n(CCO)c3C[C@H]2CN1C(=O)c1ccccc1	0.56	-0.766	0.145	2.07	1.27	0.0511	0.0005	0.623	0.952	0.723
CN(C)CCCCNC(=O)[C@H]1C[C@H]2C(=O)NCC(=O)N2[C@H]1c1ccc(O)cc1	-0.392	0.143	-0.735	-0.608	0.577	-0.145	-0.501	-0.248	-0.38	0.52
C=C(COC)/C(=C/C[C@@H](OC(C)=O)c1ccccc1OCCO)c1cnc2ccccc2c1	1.17	-1.95	0.248	0.35	-0.716	-0.1	0.0796	0.329	1.73	1.56
COc1ccc(C(O)C2C=CC3C(=O)N(C)C(=O)C3N2N(c2ccccc2)c2ccccc2)cc1 (stereo not given)	-1.14	-0.336	-0.302	0.531	0.625	0.0102	-0.0843	0.83	0.74	0.844
COc1cc(CO)cc(I)c1O[C@H]1C=C(C(=O)NCCO)C[C@@H](NC2CCCCCC2)[C@@H]1O	1.15	-4.13	0.867	0.475	-0.572	-0.129	-0.0769	-0.0345	0.484	0.0323
C=C(C)[C@@H]1CC=C(C(O)C2C=CC3C(=O)N(c4ccccc4)C(=O)C3N2Nc2ccc([N+](=O)[O-])cc2)CC1 (stereo not given in full)	1.46	-0.315	1.26	-0.0515	0.261	-0.0222	-0.0119	1.24	-0.151	0.839
C=C(CCCC)/C(=C/C[C@H](OC(C)=O)c1cccc(OCCO)c1)c1cnc2ccccc2c1	-0.114	-2.3	-0.234	-0.437	-0.896	-0.0684	0.0723	0.0664	0.558	0.387
C=CCC(OC(C)=O)[C@@H]1[C@@H](N(Cc2ccc(-c3cccc(C(F)(F)F)c3)o2)C(=O)c2ccc(-c3ccccc3)cc2)c2cc(OCCCO)ccc2N1C(=O)c1ccc2ccccc2c1 (stereo not given in full)	-0.701	-0.514	0.27	0.0114	0.255	-0.119	0.0121	-0.399	0.33	0.0035

SMILES	composite z-score [1]	z-score [2]	composite z-score [3]	composite z-score [4]	composite z-score [5]	composite z-score [6]	composite z-score [7]	composite z-score [8]	composite z-score [9]	composite z-score [10]
COCCOC(=O)N1C(=O)[C@@]2(c3cc(C#CCNC(N)=O)ccc31)[C@H](C(=O)Nc1nc3ccccc3s1)[C@H]1C(=O)O[C@H](c3ccccc3)[C@H](c3ccccc3)N1[C@@H]2c1ccccc1OCCO	0.629	-1.22	0.685	0.567	0.132	-0.0405	0.142	0.355	1.05	0.771
CC1=C([C@H](O)CCc2ccccc2)[C@H](CO)n2c(=O)n(-c3ccccc3)c(=O)n2C1	-0.679	-0.508	0.209	-0.524	-0.604	-0.0685	-0.169	-0.0438	-0.395	-0.105
C=CCOC(=O)[C@H]1[C@@H]2C(=O)O[C@@H](c3ccccc3)[C@@H](c3ccccc3)N2[C@@H](c2ccc(OCCOC(=O)[C@@H]3C[C@@H]4C(=O)N[C@@H](CCCC[N+](C)(C)C)C(=O)N4[C@@H]3c3ccc(O)cc3)cc2)[C@]12C(=O)Nc1ccc(I)cc12	1.41	-2.84	0.668	0.167	-0.49	0.0324	0.203	1.06	1.84	0.74
COc1ccccc1CN1C(=O)c2ccccc2[C@](Cc2ccccc2I)(C(=O)NCC(C)C)[C@@H]1c1ccc(CO)cc1	-0.237	-0.921	-1.25	-0.313	-0.18	-0.0529	-0.0243	0.215	0.078	0.237
CCCCC(O)C1C=CC2C(=O)N(c3ccccc3)C(=O)C2N1Nc1ccc(C#N)cc1 (stereo not given)	1.02	-0.115	0.123	1.06	0.929	-0.0125	0.337	1.19	0.385	1.01
COc1ccc(C(O)C2C=CC3C(=O)N(c4ccccc4)C(=O)C3N2Nc2ccc(C#N)cc2)cc1OCc1ccccc1 (stereo not given)	1.04	-0.738	-0.165	2.32	1.29	0.0497	0.171	0.1	2.54	1.16
CCCCCC1=C2CNC(Cc3ccccc3)(C(=O)OC)C=C2C(C)C1=O (stereo not given)	0.719	-1.85	-1.75	1.54	1.46	-0.0643	0.45	1.7	1.64	0.175
C=C(/C(=C/C[C@@H](OC(C)=O)c1cccc(OCCO)c1)c1cnc2ccccc2c1)C(C)C	0.858	-1.96	0.54	-0.24	-0.51	-0.0045	-0.0709	-0.326	1.02	1.3
CCCCC(O)C1C=CC2C(=O)N(c3ccccc3)C(=O)C2N1Nc1ccc([N+](=O)[O-])cc1 (stereo not given)	1.39	-0.744	0.0256	0.521	-0.118	0.0324	0.036	-0.343	0.853	0.553
O=C1NC(=O)C2C1C=CC(C(O)c1ccc(B(O)O)cc1)N2Nc1ccc(Cl)cc1Cl (stereo not given)	-0.181	-0.693	-0.401	0.524	0.0583	-0.0721	-0.181	0.682	0.392	0.869
CN(C)C(=O)[C@@]1(Cc2ccccc2CN=[N+]=[N-])COC(c2ccc(OCCCO)cc2)=N1	1.37	-2	-1.09	0.809	0.812	-0.0478	0.0483	-0.226	-0.383	1.3
CCCNC(=O)[C@@]1(Sc2ccc(C)cc2)CC(=O)N(Cc2ccccc2Cl)[C@@H]1c1ccc(CO)cc1I	0.135	-2.17	-1.4	0.284	0.321	-0.129	-0.132	1.91	-0.0631	0.461
NC(=O)NCC#Cc1ccc2c(c1)[C@]1(C(=O)N2)[C@H](c2ccc(OCCO)cc2)N2[C@H](c3ccccc3)[C@H](c3ccccc3)OC(=O)[C@H]2[C@@H]1C(=O)NC[C@H](O)c1ccccc1	1.01	-1.27	-0.375	0.0317	-0.194	-0.0572	-0.367	-0.559	0.727	0.502
[N-]=[N+]=Nc1ccccc1[C@@H]1OC(c2ccc(OCCCO)cc2)=N[C@]1(Cc1ccccc1)C(=O)NCCN1CCOCC1	1.5	-2.41	-0.429	-0.0408	0.741	0.0044	0.185	0.996	1.52	1.23
Cc1ccc(S[C@]2(C(=O)NC(C)C)CC(=O)N(C3CCCCC3)[C@@H]2c2ccc(CO)cc2I)cc1	1.44	-2.93	-0.0068	0.679	-0.558	-0.0721	-0.0035	0.313	0.208	1.52
COCCOC(=O)N1C(=O)[C@@]2(c3cc(C#CCCO)ccc31)[C@H](c1ccccc1OCCO)N1[C@H](c3ccccc3)[C@H](c3ccccc3)OC(=O)[C@H]1[C@@H]2C(N)=O	1.41	-1.64	0.416	1.25	-0.0732	0.002	0.0204	-0.467	0.606	1.23
CC(C)C(O)C1C=CC2C(=O)NC(=O)C2N1Nc1ccccn1 (stereo not given)	0.927	-0.43	0.108	0.0802	-0.187	0.009	-0.0793	0.116	0.325	0.631
